Active and inactive are the calls of the source. How the calls were made is not given here.
Test system: HIV-1 nucleocapsid protein NCp7 (binding to TG oligonucleotide)
Test: HIV Nucleocapsid (AID 346);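 further: potency is for inhibitors that block NC binding and lower polarization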
Conditions: HIV-1 NC / fluorescein-TGTGTGTG probe, fluorescence polarization
Summary of the method: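 HIV-1 NC (100 nM) binding to fluorescein-labelled ssDNA TG4xF (10 nM) in Hepes pH 7.5, 250mM NaCl, 1uM ZnCl2, TCEP and 2-mercaptoethanol; compounds pin-transferred, 1 hr room temperature, fluorescence polarization read on CCD imager.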
Potency means the concentration at half of the fitted maximal effect.

Compound	Potency
Cc1nc2cnc(N3CCN(C)CC3)nc2n(CCC#N)c1=O	> 20 µM (inactive)
N#Cc1cccc(-c2nc3cnc(N4CCOCC4)nc3n(Cc3ccc(F)cc3)c2=O)c1	> 20 µM (inactive)
COc1ccc(-n2c(=O)c(-c3ccc(Cl)cc3)nc3cnc(N(C)C)nc32)cc1	> 20 µM (inactive)
COc1ccc2[nH]cc(CCNc3ncnc4ccc(-c5ccccc5C#N)cc34)c2c1	> 20 µM (inactive)
CNc1ncnc2ccc(-c3ccccc3OC)cc12	> 20 µM (inactive)
CN(C)c1ccc(-c2ccc3ncnc(-n4ccnc4)c3c2)cc1	> 20 µM (inactive)
CN(C)Cc1ccccc1-c1nccc(N(C)Cc2ccco2)n1	> 20 µM (inactive)
O=C(c1ccco1)N1CCC2(CCN(Cc3nccs3)CC2)CC1	> 20 µM (inactive)
CC(C)NC(=O)N1CCC2(CC1)CCN(C(=O)c1cc(C(F)(F)F)cc(C(F)(F)F)c1)CC2	> 20 µM (inactive)
O=C(c1ccco1)N1CCC[C@@]2(CCN(Cc3ccccc3)C2)C1	> 20 µM (inactive)
COCC(=O)N1CCC[C@@]2(CCN(Cc3ccccc3OC)C2)C1	> 20 µM (inactive)
COCC(=O)N1CCC2(CC1)CCN(c1ncccn1)CC2	> 20 µM (inactive)
COCC(=O)N1CCC[C@@]2(CCN(C(=O)Nc3ccccc3)C2)C1	> 20 µM (inactive)
O=C(c1ccncc1)N1CCC2(CC1)CCN(c1ccc(-c3ccccc3)cc1)CC2	> 20 µM (inactive)
O=c1c(-c2ccccc2)nc2cnc(N3CCNCC3)nc2n1-c1ccccc1	> 20 µM (inactive)
CN(C)c1nc(-c2ccc3c(c2)OCO3)nc2ccccc12	> 20 µM (inactive)
COCC(=O)N1CCC2(CCCN(c3cccc(-c4ccccc4)c3)C2)CC1	> 20 µM (inactive)
COCCn1c(=O)c(-c2ccc(F)cc2)nc2cnc(Oc3ccccc3)nc21	> 20 µM (inactive)
CN(C)c1ccc(-c2nccc(NCCN3CCOCC3)n2)cc1	> 20 µM (inactive)
COc1ccc(-n2c(=O)cnc3cnc(N4CCN(C)CC4)nc32)cc1	> 20 µM (inactive)

Compound	Potency
CS(=O)(=O)Nc1cccc(-c2cncnc2NCc2cccnc2)c1	> 20 µM (inactive)
CN1CCN(c2ncc3nc(-c4cccc(C#N)c4)c(=O)n(Cc4ccc(F)cc4)c3n2)CC1	> 20 µM (inactive)
COC(=O)N1CCC2(CC1)CN(c1ccccn1)C2	> 20 µM (inactive)
COc1cccc(-c2cncnc2Nc2ccccc2)c1	> 20 µM (inactive)
COCCn1c(=O)c(-c2ccc(OC)cc2)nc2cnc(Oc3ccccc3)nc21	> 20 µM (inactive)
Cc1cnc(CNc2cc(-c3ccccc3Cl)ncn2)cn1	> 20 µM (inactive)
CNc1ncnc2ccc(-c3cccc(NS(C)(=O)=O)c3)cc12	> 20 µM (inactive)
COc1ccc(-n2c(=O)c(CCc3ccccc3)nc3cnc(N4CCOCC4)nc32)cc1	> 20 µM (inactive)
COc1cccc(Nc2ncc3nc(-c4ccccc4)c(=O)n(C)c3n2)c1	> 20 µM (inactive)
COc1ccc(-n2c(=O)cnc3cnc(OC)nc32)cc1	> 20 µM (inactive)
COc1cccc(-c2nc(NCc3ccccc3)c3ccccc3n2)c1	> 20 µM (inactive)
COc1ccccc1-c1cc(-n2ccnc2)ncn1	> 20 µM (inactive)
CN(Cc1ccco1)c1ncncc1-c1ccoc1	> 20 µM (inactive)
N#Cc1ccc(CN2CCC3(CC2)CCN(C(=O)c2ccco2)CC3)cc1	> 20 µM (inactive)
N#CCCn1c(=O)cnc2cnc(Oc3ccccc3)nc21	> 20 µM (inactive)
N#CCCn1c(=O)c(-c2ccc(F)cc2)nc2cnc(Oc3cccc(Cl)c3)nc21	> 20 µM (inactive)
N#Cc1cccc(-c2ccc3ncnc(NCCN4CCOCC4)c3c2)c1	> 20 µM (inactive)
CN(C)c1ncc2nc(CCc3ccccc3)c(=O)n(C[C@H]3CCCO3)c2n1	> 20 µM (inactive)
Clc1ccccc1-c1nc(-n2ccnc2)c2ccccc2n1	> 20 µM (inactive)
Cc1noc(C)c1C(=O)N1CCC[C@@]2(CCN(c3ccccn3)C2)C1	> 20 µM (inactive)
